NCOA2 inhibitor: inhibition of GAL4-SRC2 driven luciferase reporter, primary screen, SRC2 inhibitor project, cell-based, luminescence | actives 0.17% (n = 370,000) | HEK293 GAL4-SRC2 luciferase reporter | Nuclear receptor coactivator 2 (Homo sapiens), Q15596 | inhibition, % at 9 µM;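 active = inhibition above the mean inhibition of all tested compounds plus 3 SD, set per campaign, cut at about 52% in these data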
SRC3 inh: SRC3 coactivator transcriptional activity inhibitors, primary screen, cell-based, luminescence | AID 588352, 2011 | Nuclear receptor coactivator 3 (Homo sapiens), Q9Y6Q9 | HEK293 GAL4-SRC3 luciferase reporter | actives 0.17% (n = 360,000) | inhibition, % at 3.6 µM;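 active = inhibition above a per-campaign cutoff, the mean of all compounds plus 3 SD, cut at about 60% in these data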;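 also: higher means less SRC3-driven luciferase light from the GAL4 reporter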
Shn3 inh set2: reduction of Shn3 3'UTR firefly luciferase signal, primary screen, Schnurri-3 inhibitor project, cell-based, Clone20 osteoblasts, set 2; Clone20 osteoblast Shn3 3'UTR firefly luciferase, 24 h; inhibition, % at 12.5 µM; actives 0.52% (n = 360,000); AID 588674, 2011;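 active = mean inhibition of at least 75% with every replicate also reaching 75%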
SRC1 inh: SRC1 coactivator transcriptional activity inhibitors, primary screen, cell-based, luminescence. Nuclear receptor coactivator 1 (Homo sapiens), Q15788. HEK293 GAL4-SRC1 luciferase reporter. actives 0.12% (n = 360,000). inhibition, % at 3.6 µM;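 active = inhibition above the campaign mean plus 3 SD, with each screening campaign given its own cutoff, cut at about 60% in these data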
NR5A2 inv ag: LRH-1 (NR5A2) inverse agonists, primary screen, cell-based, luminescence, HEK293T, StAR-luciferase reporter | Nuclear receptor subfamily 5 group A member 2 (Homo sapiens), O00482 | LRH-1 transfected, 24 h | inhibition, % at 3.6 µM | actives 0.13% (n = 360,000) | AID 602396, 2012;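 active = inhibition above the mean inhibition of all tested compounds plus 3 SD, cut at about 73% in these data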
Target sequence (O00482 whole entry, looked up): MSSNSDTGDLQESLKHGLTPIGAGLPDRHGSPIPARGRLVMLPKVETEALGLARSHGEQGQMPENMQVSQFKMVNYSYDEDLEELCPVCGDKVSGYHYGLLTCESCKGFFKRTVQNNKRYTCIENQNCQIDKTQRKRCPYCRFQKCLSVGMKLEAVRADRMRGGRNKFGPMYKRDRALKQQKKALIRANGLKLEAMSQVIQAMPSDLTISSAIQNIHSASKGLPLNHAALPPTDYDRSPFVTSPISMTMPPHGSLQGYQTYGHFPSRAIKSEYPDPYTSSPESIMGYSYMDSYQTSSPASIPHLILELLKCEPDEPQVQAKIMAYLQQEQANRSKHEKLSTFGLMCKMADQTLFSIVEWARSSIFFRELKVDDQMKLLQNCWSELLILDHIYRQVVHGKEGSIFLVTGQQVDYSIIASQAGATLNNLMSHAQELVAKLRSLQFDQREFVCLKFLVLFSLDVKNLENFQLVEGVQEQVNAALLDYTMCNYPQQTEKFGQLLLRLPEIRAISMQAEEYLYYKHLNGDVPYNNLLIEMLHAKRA
LMP1 NFkB inh: EBV LMP1-driven NF-kappaB luciferase reporter inhibitors, primary screen, cell-based, luminescence, single point; actives 0.69% (n = 350,000); inhibition, % at 12.5 µM; LMP1-induced NF-kappaB luciferase reporter cells; in the data active = inhibition above about 41%
Hits are given with their value. An excerpt weighted towards active compounds, which were near 1.2% of everything screened.

For COC(=O)C1CN(Cc2ccc(OC)cc2)CCS(=O)(=O)N1Cc1cn(CCOC(C)=O)nn1 (stereo unspecified) the results were NCOA2 inhibitor inactive.
`Cc1coc2c1C(=O)C(=O)c1c-2ccc2c(C)cccc12` gave SRC3 inh inactive, Shn3 inh set2 inactive, SRC1 inh inactive, NR5A2 inv ag inactive and LMP1 NFkB inh 78.5.
CC(=O)Oc1cc(C(=O)OCC(=O)NC23CC4CC(CC(C4)C2)C3)cc(OC(C)=O)c1OC(C)=O was read as NCOA2 inhibitor inactive, SRC3 inh inactive, Shn3 inh set2 91, SRC1 inh inactive, NR5A2 inv ag inactive and LMP1 NFkB inh inactive.
`CCCC[C@H](C(=O)N(C)c1cccc(OC)c1)[C@@H](O)c1ccc(Cl)cc1` gave NCOA2 inhibitor inactive.
COC(=O)[C@@]12CCCCC3=C1N(CCC3)C(=O)[C@H]2CC(=O)NCc1ccc(C)o1 was read as NCOA2 inhibitor inactive.
`Cc1ccc(OCC(=O)NNC(=S)NC(=O)C2CC2)c(C)c1` gave NCOA2 inhibitor inactive, SRC3 inh inactive, Shn3 inh set2 inactive, SRC1 inh inactive, NR5A2 inv ag inactive and LMP1 NFkB inh inactive.
Screening COc1ccc(S(=O)(=O)N2CCC(NC(=O)C3CCCCC3)CC2)cc1 returned NCOA2 inhibitor inactive, SRC3 inh inactive, Shn3 inh set2 inactive, SRC1 inh inactive, NR5A2 inv ag inactive and LMP1 NFkB inh 46.
CCOCCCn1cnc2c3cc(F)ccc3n(C)c2c1=O was read as NCOA2 inhibitor inactive, SRC3 inh inactive, Shn3 inh set2 inactive, SRC1 inh inactive, NR5A2 inv ag inactive and LMP1 NFkB inh 57.
Screening CC1CCCN(C(=O)COC(=O)c2n[nH]c3ccccc23)C1 (stereo unspecified) returned NCOA2 inhibitor inactive, SRC3 inh inactive, Shn3 inh set2 inactive, SRC1 inh inactive, NR5A2 inv ag inactive and LMP1 NFkB inh 61.
Screening O=C(CN1C(=O)c2ccccc2S1(=O)=O)c1ccc(F)c(F)c1 returned NCOA2 inhibitor inactive, SRC3 inh inactive, Shn3 inh set2 inactive, SRC1 inh inactive, NR5A2 inv ag inactive and LMP1 NFkB inh 46.3.
`Cc1csc(NC(=O)CSc2nnc(-c3ccc(Cl)cc3)n2N)n1` gave NCOA2 inhibitor inactive, SRC3 inh inactive, Shn3 inh set2 inactive, SRC1 inh inactive, NR5A2 inv ag inactive and LMP1 NFkB inh inactive.
`CCn1c(Cc2cccs2)nnc1SCC(=O)Nc1ccccc1-c1ccccc1` gave NCOA2 inhibitor inactive.
Screening CC(C)Nc1nnc(SCC(=O)c2c(N)n(Cc3ccccc3)c(=O)n(C)c2=O)s1 returned NCOA2 inhibitor inactive, SRC3 inh inactive, Shn3 inh set2 inactive, SRC1 inh inactive, NR5A2 inv ag inactive and LMP1 NFkB inh 64.
COc1ccc2c(c1)c1ncn(CCN3CCCC3)c(=O)c1n2C was read as NCOA2 inhibitor inactive, SRC3 inh inactive, Shn3 inh set2 inactive, SRC1 inh inactive, NR5A2 inv ag inactive and LMP1 NFkB inh inactive.
`CN(C)CCC(=O)N1C/C(=C/c2ccccc2)C(=O)/C(=C\c2ccccc2)C1` gave NCOA2 inhibitor 64, SRC3 inh inactive, Shn3 inh set2 inactive, SRC1 inh inactive, NR5A2 inv ag 81 and LMP1 NFkB inh 87.
Screening CCOC(=O)[C@]12CCCC=C1N(Cc1ccc(OC)cc1)C(=O)[C@@H]2CC(=O)NCc1cccc2ccccc12 returned NCOA2 inhibitor inactive.
For CC(=O)Nc1cccc(-c2cc(C(C)=O)c3n(c2=O)CCC3)c1 the results were NCOA2 inhibitor inactive.
Screening Cc1ccccc1Cn1cc(COC(=O)NCC(C)C)nn1 returned NCOA2 inhibitor inactive.
For CCCCc1c(-c2ccccc2OC)ncn1C1CCCCC1 the results were NCOA2 inhibitor inactive.
Screening C=CCSc1nnc(CCCCCN2C(=O)c3cccc4cccc(c34)C2=O)o1 returned NCOA2 inhibitor inactive, SRC3 inh inactive, Shn3 inh set2 inactive, SRC1 inh inactive, NR5A2 inv ag inactive and LMP1 NFkB inh 59.
Screening Cc1ccc2nc(-c3cc(-c4ccccc4)no3)cn2c1 returned NCOA2 inhibitor inactive, SRC3 inh inactive, Shn3 inh set2 inactive, SRC1 inh inactive, NR5A2 inv ag inactive and LMP1 NFkB inh inactive.
For O=C(/C=C/c1ccc(Cl)cc1)NC(=S)Nc1ccc(NC(=O)c2ccco2)cc1 the results were NCOA2 inhibitor inactive, SRC3 inh inactive, Shn3 inh set2 inactive, SRC1 inh 68, NR5A2 inv ag inactive and LMP1 NFkB inh inactive.
Screening CCOC(=O)c1c(NC(=O)C2C3CCC(O3)C2C(=O)O)sc2c1CCC(CC)C2 (stereo unspecified) returned NCOA2 inhibitor inactive, SRC3 inh inactive, Shn3 inh set2 inactive, SRC1 inh inactive, NR5A2 inv ag inactive and LMP1 NFkB inh inactive.
For CCN(CC)c1ccc(C=Nc2cccc(S(=O)(=O)N3CCOCC3)c2)c(O)c1 the results were NCOA2 inhibitor inactive, SRC3 inh inactive, Shn3 inh set2 inactive, SRC1 inh inactive, NR5A2 inv ag inactive and LMP1 NFkB inh inactive.
Screening Cc1c(Nc2cc(Cl)c3nonc3c2[N+](=O)[O-])c(=O)n(-c2ccccc2)n1C returned NCOA2 inhibitor inactive, SRC3 inh inactive, Shn3 inh set2 96, SRC1 inh inactive, NR5A2 inv ag inactive and LMP1 NFkB inh inactive.
For CC(CCN1CCC(C(O)(c2ccccc2)c2ccccc2)CC1)Oc1cccc(C(F)(F)F)c1 (stereo unspecified) the results were NCOA2 inhibitor inactive.
COc1ccc(Cn2cc(COC(=O)Nc3ccc(F)cc3)nn2)cc1 was read as NCOA2 inhibitor inactive.
Screening COc1ccc(CC(N)c2csc(NC(=O)Nc3cccc(C(F)(F)F)c3)n2)cc1 (stereo unspecified) returned NCOA2 inhibitor inactive, SRC3 inh inactive, Shn3 inh set2 96, SRC1 inh inactive and NR5A2 inv ag inactive.
Screening CC1CCC/C=C/C(=O)c2c(O)cc(O)cc2CC(=O)O1 (stereo unspecified) returned NCOA2 inhibitor inactive, SRC3 inh inactive, Shn3 inh set2 87, SRC1 inh inactive, NR5A2 inv ag inactive and LMP1 NFkB inh inactive.
`N#CC1=C(N)C(C#N)(C#N)[C@H](c2cccnc2)[C@H]2CN(C(=O)OCc3ccccc3)CC=C12` gave NCOA2 inhibitor inactive, SRC3 inh inactive, Shn3 inh set2 inactive, SRC1 inh inactive, NR5A2 inv ag inactive and LMP1 NFkB inh inactive.
CC(C)C[C@H](N)c1nnc(S(=O)(=O)Cc2ccc(F)cc2)o1 was read as SRC3 inh inactive, Shn3 inh set2 90, SRC1 inh inactive, NR5A2 inv ag inactive and LMP1 NFkB inh inactive.

High-throughput results: PubChem BioAssay, several laboratories
